Holding throughout (test): log2 fold change, soluble protein after heating vs DMSO (PISA); higher = thermal stabilisation; K562 lysate, 10 uM; active = over 0.2 and 3.5 SD of the protein, either way, in both replicates (recomputed)
Compound in assay [1]: c1ccc([C@@H]2C[C@H]2NC2CCNCC2)cc1
The method in brief:
(§1)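 To prepare the extract, K562 pellets were dounce-homogenised in PBS pH 7.4 with 1 mM MgCl2, giving crude material at 1 mg/mL protein. This was treated with 10 μM compound for 30 min, then heated in aliquots for 3 min over 48°C-58°C before pooling and addition of NP-40 to 0.5% at 4°C. Centrifugation at 21,000xg for 90 min left soluble protein in the supernatant, which TMTpro 16plex LC-MS/MS quantified with equalised channel sums. Results are log-two fold changes in thermal stability compared with solvent controls, from duplicates.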

Compound in assay [2]: C1=CC=C(C=C1)[C@H](COC2=CC3=C(C=C2)NC(=O)N3)NC(=O)C4=CC=CN(C4=O)CC5=CC(=C(C=C5)F)F
The gist of the method:
as §1

Compound in assay [3]: CC1=C(SC2=C1C(=N[C@H](C3=NN=C(N32)C)CC(=O)N)C4=CC=C(C=C4)Cl)C
The gist of the method:
as §1

Compound in assay [4]: Cc1sc2c(c1C)C(c1ccc(Cl)cc1)=N[C@@H](CC(=O)OC(C)(C)C)c1nnc(C)n1-2
The gist of the method:
as §1

Compound in assay [5]: CC1=C2C(=CC=C1)N=C(N(C2=O)C3=CC=CC=C3C)CN4C=NC5=C(N=CN=C54)N
The method in brief: as §1

The full data set covers some 8,800 targets. This sample favours those with a hit. About 0.5% of all pairs of compound and target were hits. A number with no mark means an inactive call.

Sequence of UniProt P62328 (P62328 whole entry, looked up): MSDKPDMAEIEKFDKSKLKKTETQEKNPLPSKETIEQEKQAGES
Sequence of UniProt O43399 (O43399 whole entry, looked up): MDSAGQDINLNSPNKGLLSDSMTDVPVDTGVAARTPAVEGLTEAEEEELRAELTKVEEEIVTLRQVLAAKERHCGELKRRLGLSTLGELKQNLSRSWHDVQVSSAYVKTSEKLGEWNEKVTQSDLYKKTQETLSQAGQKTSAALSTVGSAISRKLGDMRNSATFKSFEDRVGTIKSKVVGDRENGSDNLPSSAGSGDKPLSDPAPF
Sequence of UniProt Q8TD43 (Q8TD43 whole entry, looked up): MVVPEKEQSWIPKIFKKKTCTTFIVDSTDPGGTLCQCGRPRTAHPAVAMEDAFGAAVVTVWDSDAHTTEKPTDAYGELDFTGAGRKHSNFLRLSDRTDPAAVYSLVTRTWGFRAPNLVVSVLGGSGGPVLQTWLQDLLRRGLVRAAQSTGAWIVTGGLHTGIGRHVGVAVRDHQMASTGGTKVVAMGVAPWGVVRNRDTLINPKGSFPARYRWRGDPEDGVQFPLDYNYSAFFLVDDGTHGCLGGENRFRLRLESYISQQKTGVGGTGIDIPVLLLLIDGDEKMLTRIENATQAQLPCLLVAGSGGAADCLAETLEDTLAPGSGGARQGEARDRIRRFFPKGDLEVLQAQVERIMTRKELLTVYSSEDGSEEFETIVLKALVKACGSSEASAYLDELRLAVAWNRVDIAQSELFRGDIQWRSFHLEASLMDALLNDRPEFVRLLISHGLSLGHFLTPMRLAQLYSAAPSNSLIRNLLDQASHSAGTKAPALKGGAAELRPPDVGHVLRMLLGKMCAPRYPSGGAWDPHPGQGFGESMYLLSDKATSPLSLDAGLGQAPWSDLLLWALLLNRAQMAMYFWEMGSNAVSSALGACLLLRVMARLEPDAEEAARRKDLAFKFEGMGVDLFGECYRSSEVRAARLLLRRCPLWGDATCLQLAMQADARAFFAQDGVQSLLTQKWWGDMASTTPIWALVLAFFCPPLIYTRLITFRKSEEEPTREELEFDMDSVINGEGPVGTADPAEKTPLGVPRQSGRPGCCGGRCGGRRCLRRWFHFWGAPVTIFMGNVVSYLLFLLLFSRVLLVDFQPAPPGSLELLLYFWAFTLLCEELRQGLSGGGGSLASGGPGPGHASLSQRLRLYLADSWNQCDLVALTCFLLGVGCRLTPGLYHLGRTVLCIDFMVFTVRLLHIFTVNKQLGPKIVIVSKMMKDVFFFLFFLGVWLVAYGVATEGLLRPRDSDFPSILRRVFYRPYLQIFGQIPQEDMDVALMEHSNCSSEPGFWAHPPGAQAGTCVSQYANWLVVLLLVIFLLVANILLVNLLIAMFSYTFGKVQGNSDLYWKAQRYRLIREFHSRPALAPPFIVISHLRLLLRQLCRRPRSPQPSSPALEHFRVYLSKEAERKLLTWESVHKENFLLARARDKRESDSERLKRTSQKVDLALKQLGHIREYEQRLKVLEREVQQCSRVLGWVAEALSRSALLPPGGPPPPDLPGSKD
Sequence of UniProt Q04726 (Q04726 whole entry, looked up): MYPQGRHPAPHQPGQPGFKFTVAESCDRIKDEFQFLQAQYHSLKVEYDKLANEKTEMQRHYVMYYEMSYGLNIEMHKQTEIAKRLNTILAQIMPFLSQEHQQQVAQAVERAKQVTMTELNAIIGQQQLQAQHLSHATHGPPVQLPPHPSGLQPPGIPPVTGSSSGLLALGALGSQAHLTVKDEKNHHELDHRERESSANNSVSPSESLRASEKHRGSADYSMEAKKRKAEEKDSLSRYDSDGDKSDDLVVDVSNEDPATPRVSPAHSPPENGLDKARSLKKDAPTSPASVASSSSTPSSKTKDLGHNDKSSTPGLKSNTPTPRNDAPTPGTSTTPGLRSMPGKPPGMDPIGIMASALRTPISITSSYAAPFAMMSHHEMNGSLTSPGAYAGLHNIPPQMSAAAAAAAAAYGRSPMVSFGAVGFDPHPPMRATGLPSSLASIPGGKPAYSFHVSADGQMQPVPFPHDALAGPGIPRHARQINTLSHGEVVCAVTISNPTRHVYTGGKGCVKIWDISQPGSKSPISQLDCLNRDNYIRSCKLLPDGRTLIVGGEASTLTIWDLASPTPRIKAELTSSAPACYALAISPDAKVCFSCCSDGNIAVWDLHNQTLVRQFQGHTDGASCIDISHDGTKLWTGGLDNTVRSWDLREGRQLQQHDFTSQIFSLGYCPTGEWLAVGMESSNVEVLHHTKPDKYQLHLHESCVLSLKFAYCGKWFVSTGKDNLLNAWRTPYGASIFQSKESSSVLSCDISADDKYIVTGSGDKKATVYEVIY
Sequence of UniProt P21580 (P21580 whole entry, looked up): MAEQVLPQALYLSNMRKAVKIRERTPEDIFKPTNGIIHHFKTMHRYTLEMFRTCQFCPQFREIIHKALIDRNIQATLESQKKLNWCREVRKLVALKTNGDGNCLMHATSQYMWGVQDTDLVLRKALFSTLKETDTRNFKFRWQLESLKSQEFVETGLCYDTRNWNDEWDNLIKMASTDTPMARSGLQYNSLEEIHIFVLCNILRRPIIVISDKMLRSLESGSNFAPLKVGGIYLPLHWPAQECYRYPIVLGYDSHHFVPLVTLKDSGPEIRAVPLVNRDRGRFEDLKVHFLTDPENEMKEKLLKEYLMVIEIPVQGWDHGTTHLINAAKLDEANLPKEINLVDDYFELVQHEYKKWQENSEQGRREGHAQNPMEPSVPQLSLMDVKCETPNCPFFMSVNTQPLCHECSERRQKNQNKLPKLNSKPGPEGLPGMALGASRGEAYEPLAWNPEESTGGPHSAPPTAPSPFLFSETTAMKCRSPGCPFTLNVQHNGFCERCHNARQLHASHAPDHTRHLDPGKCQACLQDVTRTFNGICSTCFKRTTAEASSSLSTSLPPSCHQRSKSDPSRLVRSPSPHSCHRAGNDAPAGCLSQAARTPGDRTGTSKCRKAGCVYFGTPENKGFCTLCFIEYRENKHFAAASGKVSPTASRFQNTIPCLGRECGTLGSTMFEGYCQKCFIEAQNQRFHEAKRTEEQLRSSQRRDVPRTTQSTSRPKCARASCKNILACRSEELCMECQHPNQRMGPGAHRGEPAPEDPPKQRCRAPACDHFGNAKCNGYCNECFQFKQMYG
Sequence of UniProt Q01664 (Q01664 whole entry, looked up): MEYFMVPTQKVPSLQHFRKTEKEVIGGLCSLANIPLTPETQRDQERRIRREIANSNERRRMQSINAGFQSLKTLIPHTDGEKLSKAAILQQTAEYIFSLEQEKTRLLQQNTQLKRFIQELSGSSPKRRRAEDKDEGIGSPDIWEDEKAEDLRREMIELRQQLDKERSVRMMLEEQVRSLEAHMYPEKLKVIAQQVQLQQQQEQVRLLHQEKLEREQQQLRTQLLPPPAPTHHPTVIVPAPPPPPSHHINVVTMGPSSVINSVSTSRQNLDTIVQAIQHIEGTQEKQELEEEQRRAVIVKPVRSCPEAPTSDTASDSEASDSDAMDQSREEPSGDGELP
Sequence of UniProt Q9UKE5 (Q9UKE5 whole entry, looked up): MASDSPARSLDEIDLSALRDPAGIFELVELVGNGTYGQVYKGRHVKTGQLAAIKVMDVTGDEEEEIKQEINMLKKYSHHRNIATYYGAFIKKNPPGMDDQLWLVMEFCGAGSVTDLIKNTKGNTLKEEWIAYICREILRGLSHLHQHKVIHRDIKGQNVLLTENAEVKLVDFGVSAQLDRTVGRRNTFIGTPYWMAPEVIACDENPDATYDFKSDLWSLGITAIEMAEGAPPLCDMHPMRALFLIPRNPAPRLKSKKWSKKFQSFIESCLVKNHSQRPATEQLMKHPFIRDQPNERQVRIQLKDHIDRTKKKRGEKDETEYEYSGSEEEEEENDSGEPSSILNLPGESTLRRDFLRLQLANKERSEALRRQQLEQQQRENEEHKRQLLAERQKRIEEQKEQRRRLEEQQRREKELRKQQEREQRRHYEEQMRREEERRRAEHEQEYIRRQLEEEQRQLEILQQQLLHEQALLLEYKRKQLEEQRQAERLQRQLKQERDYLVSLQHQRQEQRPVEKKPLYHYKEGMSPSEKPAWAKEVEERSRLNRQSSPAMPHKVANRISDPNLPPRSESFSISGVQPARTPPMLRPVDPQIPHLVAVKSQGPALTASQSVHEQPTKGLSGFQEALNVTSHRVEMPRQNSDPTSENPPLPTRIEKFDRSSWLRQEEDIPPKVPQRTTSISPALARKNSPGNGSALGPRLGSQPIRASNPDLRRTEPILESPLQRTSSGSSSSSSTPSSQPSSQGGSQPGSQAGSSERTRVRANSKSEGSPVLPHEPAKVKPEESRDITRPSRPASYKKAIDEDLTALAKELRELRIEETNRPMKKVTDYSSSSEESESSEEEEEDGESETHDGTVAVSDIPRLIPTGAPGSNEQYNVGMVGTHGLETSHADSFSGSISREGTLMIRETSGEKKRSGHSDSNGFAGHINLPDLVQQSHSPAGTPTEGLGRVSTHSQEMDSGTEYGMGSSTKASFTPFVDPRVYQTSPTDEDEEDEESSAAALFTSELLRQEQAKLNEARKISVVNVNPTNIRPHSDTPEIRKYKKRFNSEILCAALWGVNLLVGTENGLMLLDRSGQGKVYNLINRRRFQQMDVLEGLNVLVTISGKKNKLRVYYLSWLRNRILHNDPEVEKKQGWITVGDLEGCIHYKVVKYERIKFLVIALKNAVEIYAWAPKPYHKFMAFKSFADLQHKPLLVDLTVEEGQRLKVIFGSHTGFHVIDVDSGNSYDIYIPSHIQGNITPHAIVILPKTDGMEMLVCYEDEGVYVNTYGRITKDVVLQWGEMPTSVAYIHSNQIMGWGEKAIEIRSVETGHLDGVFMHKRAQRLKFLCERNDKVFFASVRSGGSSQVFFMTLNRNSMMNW
Sequence of UniProt Q9NRX6 (Q9NRX6 whole entry, looked up): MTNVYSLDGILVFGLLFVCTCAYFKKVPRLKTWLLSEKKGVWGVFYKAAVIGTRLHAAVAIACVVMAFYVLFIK
Sequence of UniProt Q6P9G4 (Q6P9G4 whole entry, looked up): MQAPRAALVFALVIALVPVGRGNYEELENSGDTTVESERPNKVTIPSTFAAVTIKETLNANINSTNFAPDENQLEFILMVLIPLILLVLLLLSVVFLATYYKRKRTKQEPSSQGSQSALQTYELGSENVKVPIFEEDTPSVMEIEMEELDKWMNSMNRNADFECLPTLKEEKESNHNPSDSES

As to TLK2 isoform 3 (UniProt Q86UE8), the log2 fold change in assay [1] is 0.097.

As for TRPM4 (UniProt Q8TD43), the log2 fold change was -0.074 in assay [2], 0.114 in assay [3], -0.042 in assay [4] and -0.354 in assay [1].

Turning to TJP1 (UniProt H0Y3R8), in assay [1], the log2 fold change is 0.031.

In the case of TCF4 (UniProt P15884), the figures for the log2 fold change in assay [4] and in assay [1] were 0.047 and 0.091, respectively.

Regarding TCF3 (UniProt X6REB3), the log2 fold change in assay [5] is -0.031; in assay [1] it was -0.25.

In the case of TMEM154 (UniProt Q6P9G4), the log2 fold change in assay [4] is -0.073.

TASP1 (UniProt Q9H6P5): the results for the log2 fold change in assay [2], in assay [3] and in assay [4] were 0.027, 0.205 and 0.059, respectively.

Take TMEM167B (UniProt Q9NRX6): the log2 fold change in assay [2] is 0.021; in assay [3], -0.032; in assay [5], 0.036; in assay [1], -0.187.

Regarding TLE3 isoform 5 (UniProt Q04726), the log2 fold change in assay [2] was -0.061; in assay [3], -0.454 (active); in assay [4], -0.069; in assay [1], 0.199.

Consider TENM4 (UniProt Q6N022), for which the log2 fold change in assay [2] is -0.057; in assay [3], 0.174; in assay [1], 0.137.

TNKS (UniProt O95271): the values for the log2 fold change in assay [5], in assay [4] and in assay [1] were 0.023, 0.039 and -0.035, respectively.

For TFAP4 (UniProt Q01664), the log2 fold change was 0.018 in assay [2], -0.069 in assay [3], 0.012 in assay [5] and 0.081 in assay [1].

In the case of TSPAN3 (UniProt O60637), the values for the log2 fold change in assay [5], in assay [4] and in assay [1] were 0.174, 0.006 and 0.16, respectively.

As for TGFBR1 isoform 2 (UniProt P36897), in assay [4], the log2 fold change was -0.004.

For the target TUBB4A (UniProt P04350), the log2 fold change is 0.015 in assay [2], -0.03 in assay [3], 0.044 in assay [4] and 0.044 in assay [1].

For the target TLE3 (UniProt H0YL70), the log2 fold change in assay [4] was -0.343.

TUBA4A (UniProt C9JQ00): the log2 fold change is -0.111 in assay [2], -0.225 in assay [3] and 0.056 in assay [1].

In the case of TPD52L2 isoform 3 (UniProt O43399), the log2 fold change is -0.058 in assay [2], 0.135 in assay [3] and 0.098 in assay [1].

For UBR4 isoform 4 (UniProt Q5T4S7), the log2 fold change was -0.023 in assay [5] and -0.284 in assay [4].

In the case of UCP2 (UniProt P55851), the log2 fold change in assay [5] is -0.003.

TNFAIP3 (UniProt P21580): the log2 fold change in assay [2] is 0.052; in assay [3] it was 0.05; in assay [4] it was 0.033; in assay [1] it was 0.06.

Take TMEM132A isoform 2 (UniProt Q24JP5): the log2 fold change in assay [1] was -0.066.

Turning to TMC1 (UniProt Q8TDI8), in assay [5], the log2 fold change is 0.038.

Turning to UBN1 (UniProt Q9NPG3), the log2 fold change in assay [5] is 0.03; in assay [4] it was -0.164; in assay [1], 0.085.

As to TRAF7 (UniProt Q6Q0C0), the log2 fold change is 0.007 in assay [5], -0.005 in assay [4] and 0.238 in assay [1].

As to TEDC1 (UniProt Q86SX3), the log2 fold change in assay [4] is 0.058.

Turning to TRIM3 (UniProt O75382), the log2 fold change in assay [5] is 0.197.

UBIAD1 (UniProt Q9Y5Z9): the results for the log2 fold change in assay [5], in assay [4] and in assay [1] were -0.025, -0.048 and 0.025, respectively.

On to TNIK isoform 5 (UniProt Q9UKE5), for which the log2 fold change in assay [2] is 0.008; in assay [3] it was -0.009; in assay [4], -0.089; in assay [1], -0.041.

As to U2AF1L5 (UniProt P0DN76), the log2 fold change in assay [4] was 0.002; in assay [1], -0.499.

TFPI isoform 2 (UniProt P10646): in assay [5], the log2 fold change is 0.048.

Regarding TM2D3 (UniProt Q9BRN9), the log2 fold change in assay [2] is 0.023; in assay [3], -0.003; in assay [1] it was -0.513.

As to TCF20 (UniProt Q9UGU0), the log2 fold change is 0.022 in assay [2], -0.063 in assay [3], -0.263 in assay [4] and -0.059 in assay [1].

On to TEC (UniProt P42680), for which the log2 fold change in assay [5] is 0.114.

In the case of TMSB4X (UniProt P62328), the results for the log2 fold change in assay [2], in assay [3] and in assay [1] were -0.935 (active), 0.434 and 0.176, respectively.

On to TTLL12 (UniProt V9GY16), for which the log2 fold change in assay [2] was 0.022; in assay [3] it was 0.606; in assay [5], 0.066; in assay [1], -0.065.

In the case of TFPT (UniProt P0C1Z6), the log2 fold change is -0.176 in assay [2], -0.078 in assay [3] and -0.052 in assay [4].

As for UBAP2L (UniProt F8W726), the log2 fold change in assay [5] is -0.018.
